According to PubChem BioAssay (Tox21):
Results filed as inconclusive are left out. Calls of active or inactive are those of the source. Unless noted, calls come from the whole dose curve; as a rule, active = well fitted curve in the direction sought with a large enough effect in the repeat runs; inconclusive = weak or mixed curves; inactive = no such curve, though single readings can be large; an effect the other way counts as inactive or inconclusive.

Columns and labels:
[1] = qHTS assay to identify small molecule antagonists of the vitamin D receptor (VDR) signaling pathway - cell viability counter screen (AID 743225); note: % is set by controls: 0 for no effect and ±100 for the full control effect; nearly all actives have a fitted effect of over 50% in size
Summary of the method: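 HEK293T VDR-bla; cpd + 1a,25-(OH)2D3 3 nM final, 16 h 37C/5% CO2; B/G FRET substrate 2 h RT; then CellTiter-Glo 30 min RT, luminescence.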

[2] = qHTS assay to identify small molecule agonists of the NFkB signaling pathway (AID 1159509; active = well fitted curve in the direction sought with a large enough effect in the signal ratio in the repeat runs, not every such curve was filed as active; the % refers to the signal ratio; note: series mostly up to about 61 µM; % is set by controls: 0 for no effect and ±100 for the full control effect)
Summary of the method: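 ME-180 NFkB-bla, 2,000 cells/well, overnight plating; cpd pinned in DMSO, 5 h 37 C; B/G FRET substrate 1.5 h RT; ex 405, em 460/530 nm.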

[3] = qHTS assay to identify small molecule agonists of the NFkB signaling pathway - cell viability counter screen (AID 1159515; calls by dose curve; note: series mostly up to about 61 µM; % is set by controls: 0 for no effect and ±100 for the full control effect; nearly all actives have a fitted effect of over 55% in size)
Summary of the method: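 NFkB-bla ME-180 cells, 2,000/well, plated overnight at 37 C; compound added for 5 hr at 37 C. Viability read in the same wells as the bla reporter, by CellTiter-Glo luminescence after 30 min at room temperature.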

[4] = qHTS assay to identify small molecule agonists of the endoplasmic reticulum stress response signaling pathway (AID 1159516; active = well fitted activation curve with a large enough effect in the signal ratio in the repeat runs, not every such curve was filed as active; the % refers to the signal ratio; note: % is set by controls: 0 for no effect and ±100 for the full control effect)
Summary of the method: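 CellSensor ESRE-bla HeLa cells, 1,500 per well, plated overnight, then exposed to compounds for 5 hr at 37 C. Beta-lactamase reporter read with LiveBLAzer B/G FRET substrate after 2 hr at room temperature, 405 nm excitation, 460 and 530 nm emission.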

[5] = qHTS assay to identify small molecule antagonists of the retinoid-related orphan receptor gamma (ROR-gamma) signaling pathway - cell viability counter screen (AID 1159520); note: % is set by controls: 0 for no effect and ±100 for the full control effect; nearly all actives have a fitted effect of over 50% in size
Summary of the method: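 Tet-on ROR gamma CHO cells were given compounds for 2 hr, then doxycycline hyclate at 1 uM final, and incubated 16 hr at 37 C. Viability was measured as ATP content by CellTiter-Glo luminescence.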

[6] = molecular target: Nuclear receptor ROR-gamma (Homo sapiens) (UniProt P51449); assay: qHTS assay to identify small molecule antagonists of the retinoid-related orphan receptor gamma (ROR-gamma) signaling pathway (AID 1159521;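 note: CHO cells with doxycycline inducible ROR-gamma driving an RORE luciferase reporter; top concentration of the series differs between compounds; % is set by controls: 0 for no effect and ±100 for the full control effect; nearly all actives have a fitted effect of over 50% in size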)
Summary of the method: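 Cells were plated, rested 4 h at 37 C, exposed to compounds for 2 h, then given 1 uM final doxycycline hyclate to induce RORγ expression. After 16 h, ONE-Glo luminescence from the ROR response element reporter was measured.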

[7] = qHTS assay to identify small molecule agonists of the AP-1 signaling pathway - cell viability counter screen (AID 1159525; calls by dose curve; note: nearly all actives have a fitted effect of over 55% in size)
Summary of the method: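 AP-1-bla ME-180 cells in Opti-MEM with 0.5% dialyzed FBS, compound exposure 5 h at 37 C in 15-point titration. Viability read in the same wells as ATP content by CellTiter-Glo luminescence, normalised to tetra-n-octylammonium bromide and DMSO controls.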

[8] = qHTS assay to identify small molecule agonists of the AP-1 signaling pathway (AID 1159526; calls by dose curve; note: % is set by controls: 0 for no effect and ±100 for the full control effect)
[9] = molecular target: Retinoic acid receptor RXR-alpha (Homo sapiens) (UniProt P19793); assay: qHTS assay to identify small molecule agonists of the RXR signaling pathway (AID 1159527; calls by dose curve; note: % is set by controls: 0 for no effect and ±100 for the full control effect; nearly all actives have a fitted effect of over 35% in size)
Sequence of Retinoic acid receptor RXR-alpha (Homo sapiens) (P19793 whole entry, looked up): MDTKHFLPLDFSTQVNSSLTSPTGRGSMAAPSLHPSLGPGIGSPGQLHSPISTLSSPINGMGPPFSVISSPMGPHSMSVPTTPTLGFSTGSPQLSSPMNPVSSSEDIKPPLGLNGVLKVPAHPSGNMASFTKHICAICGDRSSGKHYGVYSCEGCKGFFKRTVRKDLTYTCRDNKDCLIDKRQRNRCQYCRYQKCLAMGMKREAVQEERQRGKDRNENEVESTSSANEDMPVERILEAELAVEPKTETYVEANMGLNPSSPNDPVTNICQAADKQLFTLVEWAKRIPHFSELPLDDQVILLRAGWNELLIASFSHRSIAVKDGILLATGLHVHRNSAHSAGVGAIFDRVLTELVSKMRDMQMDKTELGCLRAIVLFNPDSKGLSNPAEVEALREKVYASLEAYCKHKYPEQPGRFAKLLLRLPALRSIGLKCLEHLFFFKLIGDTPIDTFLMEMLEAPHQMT
Summary of the method: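 Cells plated at 2,000/well, rested 5 hr at 37 C, pin-dosed with DMSO compound solutions, incubated 16 hr, then loaded with B/G FRET substrate for 2 hr at RT before dual-emission fluorescence reading.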

[10] = qHTS assay to identify small molecule agonists of the RXR signaling pathway - cell viability counter screen (AID 1159529);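 note: HEK 293T cells carrying an RXR-alpha UAS beta-lactamase reporter; series mostly up to about 77 µM; % is set by controls: 0 for no effect and ±100 for the full control effect; nearly all actives have a fitted effect of over 50% in size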
Summary of the method: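 Steps: seed RXR-alpha-UAS-bla HEK 293T cells in assay medium containing 2% charcoal-stripped FBS; incubate 5 hr; add compounds in DMSO; incubate 16 hr at 37 C; after the bla read, add CellTiter-Glo and read luminescence at 30 min.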

[11] = qHTS assay to identify small molecule antagonists of the retinoid acid receptor (RAR) signaling pathway - cell viability counter screen (AID 1159551); note: % is set by controls: 0 for no effect and ±100 for the full control effect; nearly all actives have a fitted effect of over 35% in size
Summary of the method: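 C3RL4 RARE-luciferase cells, 1,000/well, incubated overnight, then dosed with compound plus 1 uM retinol (final). After 6 hr at 37 C, viability read by CellTiter-Glo ATP luminescence following 30 min at room temperature.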

[12] = qHTS assay to identify small molecule antagonists of the retinoic acid receptor (RAR) signaling pathway (AID 1159552)
Summary of the method: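 Retinol at 1 uM final stimulated RARE-luciferase expression in C3RL4 cells exposed to test compounds for 6 hr at 37 C. Reduced luminescence, read 30 min after detection reagent, indicated pathway antagonism.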

[13] = qHTS assay to identify small molecule agonists of the retinoic acid receptor (RAR) signaling pathway (AID 1159553); note: % is set by controls: 0 for no effect and ±100 for the full control effect
Summary of the method: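 C3RL4 RARE-luciferase cells were seeded at 1,000/well and grown overnight at 37 C, then exposed to compounds for 6 hr at 37 C, 5% CO2. Luciferase reagent was added and luminescence was read after 30 min at room temperature.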

[14] = qHTS assay to identify small molecule antagonists of the estrogen related receptor (ERR) signaling pathway from Tox21 library - cell viability counter screen (AID 1224834); note: % is set by controls: 0 for no effect and ±100 for the full control effect; nearly all actives have a fitted effect of over 30% in size
Summary of the method: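 ERR reporter cells, 2,000 per well, rested 6 h, then exposed to compound in DMSO for 17.5 hours at 37 C. Viability read as fluorescence after 30 min with CellTiter-Fluor.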

[15] = molecular target: Luciferin 4-monooxygenase (Photinus pyralis) (UniProt P08659); assay: qHTS assay to identify small molecule inhibitors of firefly luciferase (AID 1224835); note: series mostly up to about 120 µM; % is set by controls: 0 for no effect and ±100 for the full control effect; nearly all actives have a fitted effect of over 25% in size
Sequence of Luciferin 4-monooxygenase (Photinus pyralis) (P08659 whole entry, looked up): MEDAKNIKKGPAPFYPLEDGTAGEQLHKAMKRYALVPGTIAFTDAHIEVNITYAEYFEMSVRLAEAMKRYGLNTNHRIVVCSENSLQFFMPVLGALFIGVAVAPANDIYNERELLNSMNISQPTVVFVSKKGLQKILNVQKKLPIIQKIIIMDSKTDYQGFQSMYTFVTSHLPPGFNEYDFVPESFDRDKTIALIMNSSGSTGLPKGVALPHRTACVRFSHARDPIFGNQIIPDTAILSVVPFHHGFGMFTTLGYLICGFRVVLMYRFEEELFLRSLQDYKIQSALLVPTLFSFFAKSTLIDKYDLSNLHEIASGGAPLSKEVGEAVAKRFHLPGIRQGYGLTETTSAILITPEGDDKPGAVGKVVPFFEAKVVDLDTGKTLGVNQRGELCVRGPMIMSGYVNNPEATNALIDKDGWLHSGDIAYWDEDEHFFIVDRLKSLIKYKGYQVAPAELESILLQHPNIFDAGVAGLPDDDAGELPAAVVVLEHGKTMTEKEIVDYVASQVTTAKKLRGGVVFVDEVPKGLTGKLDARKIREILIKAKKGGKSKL
Summary of the method: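 Biochemical qHTS: compounds run as interplate titrations against purified firefly enzyme, with D-luciferin and ATP each at its KM concentration. Light output recorded by CCD imaging.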

[16] = qHTS assay to identify small molecule antagonists of the constitutive androstane receptor (CAR) signaling pathway - cell viability counter screen (AID 1224837); note: series mostly up to about 92 µM; % is set by controls: 0 for no effect and ±100 for the full control effect; nearly all actives have a fitted effect of over 45% in size
Summary of the method: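 HepG2 cells stably carrying hCAR and CYP2B6-2.2kb reporter, stimulated with 50 nM CITCO and compounds at 15 concentrations for 23 h at 37 C. Viability measured by CellTiter-Fluor fluorescence.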

[17] = molecular target: Nuclear receptor subfamily 1 group I member 3 (Homo sapiens) (UniProt Q14994); assay: qHTS assay to identify small molecule antagonists of the constitutive androstane receptor (CAR) signaling pathway (AID 1224838); note: % is set by controls: 0 for no effect and ±100 for the full control effect; nearly all actives have a fitted effect of over 40% in size
Sequence of Nuclear receptor subfamily 1 group I member 3 (Homo sapiens) (Q14994 whole entry, looked up): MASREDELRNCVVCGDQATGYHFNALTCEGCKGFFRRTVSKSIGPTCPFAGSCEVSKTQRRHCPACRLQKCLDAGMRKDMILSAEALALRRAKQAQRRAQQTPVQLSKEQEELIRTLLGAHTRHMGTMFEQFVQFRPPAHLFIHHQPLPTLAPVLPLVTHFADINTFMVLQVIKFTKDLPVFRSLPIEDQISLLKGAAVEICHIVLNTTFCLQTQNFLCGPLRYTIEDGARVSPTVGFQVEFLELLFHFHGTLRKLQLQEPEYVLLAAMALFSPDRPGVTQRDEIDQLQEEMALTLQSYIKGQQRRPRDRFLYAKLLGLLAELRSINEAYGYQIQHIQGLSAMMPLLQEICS
Summary of the method: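 HepG2 cells stably carrying hCAR and a CYP2B6-2.2kb luciferase reporter, seeded 4 hrs before compound (15 concentrations). Stimulated with 50 nM CITCO for 24 hr at 37 C. ONE-Glo luminescence read after 30 min at room temperature.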

[18] = molecular target: Nuclear receptor subfamily 1 group I member 3 (Homo sapiens) (UniProt Q14994); assay: qHTS assay to identify small molecule agonists of the constitutive androstane receptor (CAR) signaling pathway (AID 1224839); note: series mostly up to about 92 µM; % is set by controls: 0 for no effect and ±100 for the full control effect; nearly all actives have a fitted effect of over 15% in size
Summary of the method: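 Cells were plated and incubated 4 hrs, then dosed with compounds at 15 concentrations. PK11195 was added to 0.75 uM final. After 24 hrs at 37 C, luciferase luminescence was measured.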

[19] = qHTS assay to identify small molecule agonists of the constitutive androstane receptor (CAR) signaling pathway - cell viability counter screen (AID 1224836); note: series mostly up to about 92 µM; % is set by controls: 0 for no effect and ±100 for the full control effect; nearly all actives have a fitted effect of over 45% in size
Summary of the method: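 Cells were seeded and incubated 4 hrs. Compounds were added across 15 concentrations together with PK11195 at 0.75 uM final. Plates were incubated 23 hrs at 37 C. CellTiter-Fluor was added and fluorescence measured.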

O=S(=O)(O)c1ccc2c(N=Nc3ccc(S(=O)(=O)O)c4ccccc34)c(O)c(S(=O)(=O)O)cc2c1
inactive: viability change, negative = cytotoxic [1] 6.08% [at 6.95 µM] | activation [2] 0.493% [at 6.95 µM] | activity, negative = cytotoxic [3] 6.88% [at 6.95 µM] | activation [4] -2.39% [at 6.95 µM] | activity, negative = cytotoxicity [5] -3.34% [at 8.39 µM] | activity change, negative = inhibition [6] 0.236% [at 8.39 µM] | viability change, negative = cytotoxic [7] 6.35% [at 6.97 µM] | activation [8] -3.05% [at 6.97 µM] | activation [9] 0.333% [at 6.98 µM] | activity change, negative = cytotoxicity [10] 0.355% [at 6.97 µM] | activity change, negative = cytotoxicity [11] -2.67% [at 8.39 µM] | activity, negative = inhibition [12] 111% [at 8.39 µM] | activation [13] -2.37% [at 8.36 µM] | viability change, negative = cytotoxic [14] -6.16% [at 8.39 µM] | activity change, negative = inhibition [15] -3.96% [at 10.5 µM] | activity change, negative = cytotoxicity [16] -18.2% [at 8.39 µM] | activity, negative = inhibition [17] -7.08% [at 8.39 µM] | activation [18] 0.066% [at 8.39 µM]

O=C(CCCCC(=O)Nc1c(I)cc(I)c(C(=O)O)c1I)Nc1c(I)cc(I)c(C(=O)O)c1I
inactive: outcome [1] | outcome [2] | outcome [3] | outcome [4] | outcome [5] | outcome [6] | outcome [7] | outcome [8] | Potency [9] | outcome [10] | outcome [11] | outcome [12] | Potency [13] | outcome [14] | Potency [15] | outcome [19] | outcome [16] | Potency [17] | Potency [18]

C/C=C(\C)C(C)=O
inactive: outcome [1] | outcome [2] | outcome [3] | outcome [4] | outcome [5] | outcome [6] | outcome [8] | Potency [9] | outcome [10] | outcome [11] | outcome [12] | Potency [13] | outcome [14] | Potency [15] | outcome [19] | outcome [16] | Potency [17] | Potency [18]

CC1=C(C(=O)O)N2C(=O)[C@@H](NC(=O)[C@H](N)C3=CCC=CC3)[C@H]2SC1
inactive: outcome [1] | outcome [2] | outcome [3] | outcome [4] | outcome [5] | outcome [6] | outcome [7] | outcome [8] | Potency [9] | outcome [10] | outcome [11] | outcome [12] | Potency [13] | outcome [14] | Potency [15] | outcome [19] | outcome [16] | Potency [17] | Potency [18]

CC(C)CO
inactive: outcome [1] | outcome [2] | outcome [3] | outcome [4] | outcome [5] | outcome [6] | outcome [7] | outcome [8] | Potency [9] | outcome [10] | outcome [11] | outcome [12] | Potency [13] | outcome [14] | Potency [15] | outcome [19] | outcome [16] | Potency [17] | Potency [18]

CC(C)OC(=O)CCC(=O)OC(C)C
inactive: outcome [1] | outcome [2] | outcome [3] | outcome [4] | outcome [5] | outcome [6] | outcome [7] | outcome [8] | Potency [9] | outcome [10] | outcome [11] | outcome [12] | Potency [13] | outcome [14] | Potency [15] | outcome [19] | outcome [16] | Potency [17]

O=NN(CCCl)C(=O)NC1CCCCC1
inactive: outcome [1] | outcome [2] | outcome [3] | outcome [4] | outcome [5] | outcome [6] | outcome [8] | Potency [9] | outcome [10] | outcome [11] | outcome [12] | Potency [13] | outcome [14] | Potency [15] | outcome [19] | outcome [16] | Potency [17]

Cc1c(Cl)cccc1Cl
inactive: outcome [1] | outcome [2] | outcome [3] | outcome [4] | outcome [5] | outcome [6] | outcome [7] | outcome [8] | Potency [9] | outcome [10] | outcome [11] | outcome [12] | Potency [13] | outcome [14] | Potency [15] | outcome [19] | outcome [16] | Potency [17] | Potency [18]

CO[C@@]1(NC(=O)Cc2cccs2)C(=O)N2C(C(=O)O)=C(COC(N)=O)CS[C@@H]21
inactive: outcome [1] | outcome [2] | outcome [3] | outcome [4] | outcome [5] | outcome [6] | outcome [7] | outcome [8] | Potency [9] | outcome [10] | outcome [11] | outcome [12] | Potency [13] | outcome [14] | Potency [15] | outcome [19] | outcome [16] | Potency [17]
